The values that follow come from PMC5540273 (PLoS ONE, 2017).

Structures are written as SMILES.

What all share (conditions): concentration: 1 μM, replicates: in singlicate; n = 1
For experiment [1], the system named is ADCK4.
For experiment [2], the system named is AKT1.
Experiment [3] deals with AKT2.
Experiment [4] deals with AKT3.
Experiment [5] has as its system ALK.
In experiment [6] the test system is T1, AMPK-alpha1.
T1 construct: gene PRKAA1

In experiment [7] the test system is T2, AMPK-alpha2.
T2 construct: gene PRKAA2

Experiment [8] deals with ANKK1.
Experiment [9] relates to T3, ARK5.
T3 construct: gene NUAK1

Experiment [10] relates to T4, ASK1.
T4 construct: gene MAP3K5

For experiment [11], the system named is T5, ASK2.
T5 construct: gene MAP3K6

Experiment [12] concerns AURKA.
The test system of experiment [13] is AURKB.
Experiment [14] concerns AURKC.
The subject of experiment [15] is AXL.
Experiment [16] deals with T6, BIKE.
T6 construct: gene BMP2K

For experiment [17], the system named is BLK.
In experiment [18] the test system is BMPR1A.
Experiment [19] relates to BMPR1B.
Experiment [20] relates to BMPR2.
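Further: KINOMEscan kinase panel screen.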

For the molecule `C[C@@H](Oc1cc(-n2cnc3cc(-c4ccnc(NCCS(C)(=O)=O)c4)ccc32)sc1C(N)=O)c1ccccc1Cl` [GSK907232], the “%Inh” value in experiment [1] was 10%; in [2] it was 0%; in experiment [3], 16%; in experiment [4], 0%; in experiment [5], 18%; in experiment [6], 0%. The “%Inh” value in experiment [7] was 0%; in experiment [8], 0%; in experiment [9] it was 84%; in [10], 0%; in experiment [11], 7%; in [12] it was 0%. Further, the “%Inh” value in [13] stood at 27%; in [14], 65%; in experiment [15], 91%; in experiment [16], 97.7%; in experiment [17] it was 30%; in [18] it was 21%. Moreover, the “%Inh” value in experiment [19] and in experiment [20] was 0% in each case.
Regarding `Clc1ccc(-c2nn3ncccc3c2-c2ccnc(Nc3ccc4c(c3)OCCO4)n2)cc1` [GW829116], the “%Inh” value in experiment [1] was determined as 90.4%; in experiment [2] it was 13%; in experiment [3], 0%; in [4], 0%; in [5], 0%; in [6] it was 0%. The “%Inh” value amounted to 0% in experiment [7]; 0% in [8]; 0% in experiment [9]; 0% in experiment [10]; 0% in [11]; 18% in experiment [12]. For the same molecule, the “%Inh” value in experiment [13] was found to be 0%; in [14], 0%; in [15], 0%; in experiment [16], 0%; in experiment [17], 48%; in experiment [18], 0%. For the same molecule, the “%Inh” value in experiment [19] and in experiment [20] was 0% throughout.
Take `CNC(=O)c1ccccc1Nc1nc(Nc2ccc(N3CCOCC3)cc2)ncc1Cl.Cl` [GSK1576028]: the “%Inh” value worked out at 44% in experiment [1]; 42% in experiment [2]; 62% in experiment [3]; 0% in [4]; 88% in experiment [5]; 99.2% in [6]. The “%Inh” value is 99.4% in experiment [7]; 12% in [8]; 99.8% in experiment [9]; 0% in [10]; 16% in experiment [11]; 100% in [12]. In addition, the “%Inh” value came to 99.9% in experiment [13]; 100% in experiment [14]; 100% in experiment [15]; 100% in [16]; 99.7% in experiment [17]; 28% in [18]. The “%Inh” value in experiment [19] amounted to 100%; in experiment [20] it was 53%.
For the molecule `CN(C)S(=O)(=O)c1cc(-c2ccc3nccc(-c4cccc(S(N)(=O)=O)c4)c3c2)cnc1N` [GSK1669921], the “%Inh” value in experiment [1] is 0%; in experiment [2], 0%; in experiment [3], 5%; in [4], 0%; in [5], 30%; in experiment [6], 3%. Further, the “%Inh” value in experiment [7] turned out to be 0%; in experiment [8] it was 5%; in experiment [9], 11%; in experiment [10] it was 0%; in experiment [11] it was 5%; in experiment [12], 8%. Besides, the “%Inh” value worked out at 0% in experiment [13]; 17% in [14]; 10% in [15]; 22% in [16]; 18% in [17]; 0% in experiment [18]. The “%Inh” value in experiment [19] amounted to 0%; in [20], 3%.
Take `COc1cc(Nc2nccc(-c3c(-c4cccc(NC(=O)c5c(F)cccc5F)c4)nn4ccccc34)n2)cc(OC)c1OC` [GSK323521]: the “%Inh” value came to 0% in experiment [1]; 8% in experiment [2]; 0% in experiment [3]; 5% in experiment [4]; 14% in [5]; 20% in [6]. Further, the “%Inh” value came to 23% in [7]; 13% in [8]; 8% in experiment [9]; 5% in [10]; 4% in experiment [11]; 48% in experiment [12]. Also, the “%Inh” value is 90.6% in [13]; 15% in experiment [14]; 80% in experiment [15]; 21% in experiment [16]; 44% in experiment [17]; 0% in experiment [18]. Moreover, the “%Inh” value was found to be 0% in experiment [19] and 11% in [20].
`Cl.Cl.NCC(NCc1ccc(-c2ccnc3[nH]ccc23)s1)c1ccccc1` (stereo not shown) [GSK1321565]: the “%Inh” value in experiment [1] is reported as 44%; in [2] it was 71%; in experiment [3], 25%; in [4], 71%; in experiment [5], 64%; in experiment [6] it was 45%. Besides, the “%Inh” value in [7] turned out to be 28%; in [8], 22%; in experiment [9] it was 82%; in experiment [10], 16%; in experiment [11], 0%; in experiment [12] it was 47%. Moreover, the “%Inh” value is given as 79% in experiment [13]; 97.2% in [14]; 95.1% in [15]; 100% in experiment [16]; 0% in [17]; 0% in experiment [18]. The “%Inh” value in [19] came to 0%; in [20], 3%.
For `COc1cccc(-c2ccc3c(NC(=O)C4CC4)n[nH]c3n2)c1` [SB-710903], the “%Inh” value in [1] is recorded as 48%; in [2], 0%; in experiment [3] it was 0%; in experiment [4], 0%; in experiment [5], 29%; in experiment [6], 0%. Also, the “%Inh” value in [7] was found to be 13%; in experiment [8], 0%; in experiment [9] it was 0%; in experiment [10] it was 12%; in [11], 0%; in experiment [12], 0%. In addition, the “%Inh” value in experiment [13] was determined as 35%; in experiment [14] it was 0%; in experiment [15], 0%; in experiment [16], 0%; in experiment [17], 0%; in experiment [18], 0%. The “%Inh” value in [19] worked out at 35%; in experiment [20] it was 44%.
Turning to `CSc1cccc2c(-c3ccncn3)c(-c3ccc(F)cc3)nn12` [GW514786], the “%Inh” value was 35% in [1]; 0% in [2]; 0% in experiment [3]; 4% in experiment [4]; 29% in experiment [5]; 32% in experiment [6]. Moreover, the “%Inh” value in [7] was 0%; in experiment [8], 0%; in experiment [9] it was 12%; in experiment [10] it was 0%; in experiment [11] it was 29%; in experiment [12] it was 8%. Besides, the “%Inh” value in [13] is listed as 15%; in experiment [14] it was 7%; in experiment [15], 11%; in [16] it was 8%; in [17] it was 19%; in experiment [18] it was 10%. In addition, the “%Inh” value in [19] worked out at 0%; in [20], 11%.
